PAX8 reporter = inhibitors of PAX8-driven TPO luciferase reporter, primary screen, RMG-I cells, single concentration. SteadyGlo, 24 h. inhibition, % at 12.6 µM. actives 1.2% (n = 360,000). AID 652154, 2013;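 active = mean replicate inhibition at least 60% with every replicate also reaching 60%; inconclusive = only one of the two criteria is met; inactive = mean below 60% and not all replicates reaching 60%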;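 note: luciferase light reporting Pax8 driven TPO promoter activity; plate controls were median of neutral control wells for no effect and mitoxantrone controls for full effect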
EBV LMP1 NFkB = EBV LMP1-driven NF-kappaB luciferase reporter inhibitors, primary screen, cell-based, luminescence, single point; actives 0.69% (n = 350,000); AID 504558, 2011; LMP1-induced NF-kappaB luciferase reporter cells; inhibition, % at 12.5 µM; in the data active = inhibition above about 41%; inconclusive = no clear call, values can overlap the other calls;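 note: 0% = neutral control wells and 100% = reference inhibitor control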
Shn3 inh set2 = reduction of Shn3 3'UTR firefly luciferase signal, primary screen, Schnurri-3 inhibitor project, cell-based, Clone20 osteoblasts, set 2; Clone20 osteoblast Shn3 3'UTR firefly luciferase, 24 h; inhibition, % at 12.5 µM; actives 0.52% (n = 360,000);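 active = mean inhibition of at least 75% with every replicate also reaching 75%; inconclusive = mean inhibition at least 75% but some replicate below; inactive = mean inhibition below 75%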;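 note: 0% = median of neutral control wells and 100% = pilot-screen positive control compound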
Peg3 prom inh = Peg3 promoter-driven luciferase inhibitors, primary screen, cell-based, HeLa, luciferase luminescence; actives 1.7% (n = 360,000); HeLa PEG-Prom luciferase reporter, overnight; inhibition, % at 20 µM;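 active = inhibition of at least 50% at 20 µM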
HIF-2a block = HIF-2a reporter inhibitors, primary screen, luminescence, 786-0 RCC cells. 786-0 RCC cells HIF-2a reporter, luciferase luminescence, overnight. inhibition, % at 18.8 µM. actives 0.72% (n = 360,000);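 active = inhibition of the luminescence signal of 40% or more relative to plate controls, in a single-dose primary screen at 18.75 µM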
MITF TRPM1 inh = inhibitors of MITF-dependent TRPM1 promoter reporter, primary screen, cell-based, SK-MEL-5, single point, luciferase; actives 0.83% (n = 330,000); SK-MEL-5 TRPM1 promoter luciferase, 24 h; inhibition, % at 12.5 µM;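 active = mean inhibition across replicates of 60% or more, whatever share of single replicates reaches that level; inconclusive = some that reach 60%, reason not given; inactive = mean inhibition across replicates below 60%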
Mdm2 MdmX conf = retested Mdm2-MdmX interaction blockers, confirmation, cell-based, luminescence, single concentration, set 2. SaOS-2 split-luciferase Mdm2/MdmX complementation. shares compounds with HIF-2a block. AID 504601, 2011. inhibition, % at 8 µM. actives 99% (n = 740);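 active = mean inhibition of the luminescence signal across two replicates at or above 26 percent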
Target sequence (O15151 whole entry, looked up): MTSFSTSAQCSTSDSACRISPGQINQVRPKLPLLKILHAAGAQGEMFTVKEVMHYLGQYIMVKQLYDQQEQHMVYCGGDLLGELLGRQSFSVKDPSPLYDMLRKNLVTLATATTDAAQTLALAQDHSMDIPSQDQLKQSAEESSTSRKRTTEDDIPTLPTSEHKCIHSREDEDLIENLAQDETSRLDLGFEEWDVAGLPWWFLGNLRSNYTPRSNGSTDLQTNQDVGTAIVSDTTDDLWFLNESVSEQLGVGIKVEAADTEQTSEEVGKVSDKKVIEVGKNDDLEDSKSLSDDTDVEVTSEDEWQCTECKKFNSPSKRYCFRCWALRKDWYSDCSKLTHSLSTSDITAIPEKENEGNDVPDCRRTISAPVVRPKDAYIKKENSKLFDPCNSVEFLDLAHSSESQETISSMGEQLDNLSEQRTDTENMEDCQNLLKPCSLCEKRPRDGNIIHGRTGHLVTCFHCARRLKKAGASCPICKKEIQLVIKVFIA
Target sequence (Q00987 whole entry, looked up): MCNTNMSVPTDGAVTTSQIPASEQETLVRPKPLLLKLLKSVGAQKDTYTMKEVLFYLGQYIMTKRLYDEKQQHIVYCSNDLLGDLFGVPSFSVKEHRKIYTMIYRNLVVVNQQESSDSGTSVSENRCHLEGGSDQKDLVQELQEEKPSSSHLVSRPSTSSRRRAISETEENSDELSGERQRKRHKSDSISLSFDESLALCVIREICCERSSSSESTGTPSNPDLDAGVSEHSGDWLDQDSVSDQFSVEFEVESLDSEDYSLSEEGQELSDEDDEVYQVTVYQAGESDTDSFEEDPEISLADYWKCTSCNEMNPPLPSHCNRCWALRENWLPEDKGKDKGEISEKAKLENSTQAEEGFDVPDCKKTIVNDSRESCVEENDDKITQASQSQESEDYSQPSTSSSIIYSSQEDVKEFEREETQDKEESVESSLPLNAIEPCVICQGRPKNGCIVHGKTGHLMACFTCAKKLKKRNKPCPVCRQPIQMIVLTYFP
HIF-2a inh conf = HIF-2a reporter inhibitor retest, confirmation, luminescence, 786-0 RCC cells; HIF-2a luciferase reporter luminescence, overnight; AID 651580, 2012; actives 56% (n = 1,800); shares compounds with HIF-2a block; inhibition, % at 18.8 µM;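 active = mean inhibition across four replicates of at least 40 percent at the single tested concentration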
HIF-1a counter = HIF-1a luciferase reporter signal reduction – MiaPaCa-2 cells, single concentration, counter-screen for HIF-2a inhibitor project, confirmation; actives 72% (n = 1,800); shares compounds with HIF-2a block; inhibition, % at 18.8 µM; MiaPaCa-2 HIF-1a luciferase reporter, desferoxamine, overnight;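 active = mean inhibition of the reporter signal across four replicates at the single tested dose of 50% or more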
Active calls of the source: *; ? = inconclusive; / = not tested or not shown. Rows were chosen to be rich in hits. Some 2.8% of all compounds tested hit in one or more screens of this group.

SMILES	PAX8 reporter	EBV LMP1 NFkB	Shn3 inh set2	Peg3 prom inh	HIF-2a block	MITF TRPM1 inh	HIF-2a inh conf	HIF-1a counter	others
Cc1nc(NCc2ccco2)c2c(C)c(C)sc2n1	/	-21.9	-50.9	88.1*	-27.0	54.1	/	/	Mdm2 MdmX conf=101.5*
COc1ccccc1NC(=O)N1CC[C@@H]2[C@H]1c1cc(-c3ccccc3)ccc1N(C)[C@H]2CO	31.2	/	/	/	/	/	/	/
CCOc1ccc(-n2c(C)c(C(C)=O)c3cc(OC(C)=O)ccc32)cc1	-15.3	32.4	46.3	26.2	22.5	/	/	/	Mdm2 MdmX conf=89.2*
O=C(C[C@H]1CC[C@@H]2[C@H](COC[C@H](O)CN2Cc2ccc(Oc3ccccc3)cc2)O1)Nc1nccs1	18.2	/	/	/	/	/	/	/
COc1cccc(S(=O)(=O)N[C@@H]2CC[C@@H](CCN)O[C@H]2CO)c1	5.6	/	/	/	/	/	/	/
COC(=O)[C@@]1(Cc2ccc(OC)cc2)[C@@H]2C(=CC(=O)[C@H]2CC(=O)C(=O)N2CCCC2)CN1C(=O)c1ccccc1	/	-10.9	4.1	16.4	77.2*	40.4	69.3*	84.5*
COc1ccc(CNc2ncc(-c3ccc(F)cc3)n2C)c2ccccc12	45.6	19.2	35.4	59.5*	40.9*	53.1	92.7*	104.1*
O=C(COC(=O)c1ccc[nH]c1=O)Nc1ccc(S(=O)(=O)N2CCCC2)cc1	32.7	2.5	-0.9	18.5	58.5*	5.3	-0.3	18.2
CCCCS(=O)(=O)/C=C\C=C/S(=O)(=O)CCCC	/	92.1*	96.1*	102.0*	93.3*	104.0*	/	/	Mdm2 MdmX conf=102.5*
O=C(Cc1ccccn1)NCC[C@H]1CC[C@H](NS(=O)(=O)c2ccc(Cl)cc2)[C@H](CO)O1	-9.8	/	/	/	/	/	/	/
C[C@@H]1CN([C@@H](C)CO)C(=O)c2cc(NC(=O)Nc3ccccc3)ccc2O[C@@H](C)CCCCO[C@@H]1CN(C)S(=O)(=O)c1cccs1	-2.6	/	/	/	/	/	/	/
Cc1noc(C)c1NC(=O)Nc1ccc2c(c1)C(=O)N([C@H](C)CO)C[C@@H](C)[C@@H](CN(C)S(=O)(=O)c1ccccc1)OCCCC[C@@H](C)O2	12.1	/	/	/	/	/	/	/
COc1ccc(C(=O)/C=C/C(=O)N(CC(=O)NC2CCCCC2)Cc2ccccc2)c(O)c1	?	-5.3	95.1*	109.4*	70.8*	99.6*	97.5*	102.7*
Brc1ccc2ncnc(NCc3ccccc3)c2c1	/	59.9*	75.4	12.9	24.6	3.9	/	/	Mdm2 MdmX conf=89.9*
NC(=O)[C@@H]1CC2(CC(c3cccc(NC(=O)COc4ccc(Cl)cc4)c3)=NO2)CN1C(=O)COc1ccc(Cl)cc1 (stereo not given in full)	?	19.7	63.9	14.6	-42.5	24.1	/	/
C[C@H](CO)N1C[C@H](C)[C@H](CN(C)C(=O)CCC(F)(F)F)OCCCC[C@H](C)Oc2ccc(NC(=O)C3CCCCC3)cc2C1=O	-11.5	/	/	/	/	/	/	/
C[C@H]1CN([C@@H](C)CO)C(=O)Cc2cc(NC(=O)C3CCCCC3)ccc2O[C@@H]1CN(C)Cc1ccc(C(F)(F)F)cc1	15.4	/	/	/	/	/	/	/
Cn1nnnc1Sc1ncnc2scc(-c3ccc(-c4ccccc4)cc3)c12	77.2*	27.9	36.0	101.4*	45.9*	10.7	-26.4	100.8*
Cc1ccccc1/C=C/C(=O)c1ccc([N+](=O)[O-])o1	24.2	/	/	/	/	/	/	/	Mdm2 MdmX conf=100.5*
O=C(CC1SC(=Nc2ccc(OC(F)F)cc2)N(CCN2CCOCC2)C1=O)Nc1ccc(F)cc1F (stereo not given)	15.4	7.6	-2.7	17.8	8.2	6.5	/	/
O=C(O)c1cc(S(=O)(=O)Nc2ccc3c(c2)OCCO3)c(Cl)cc1Cl	5.8	22.6	38.0	20.3	41.7*	12.5	54.4*	70.6*
COC(=O)c1ccc(/C=C/C(=O)c2ccc(OC)c(OC)c2)cc1	/	6.8	32.5	42.7	33.8	0.2	/	/
CCOc1cc(/C=N/NC(N)=O)cc(Br)c1OCC(=O)Nc1ccccc1C	3.8	5.7	15.0	42.2	40.4*	-7.5	14.8	65.5*
C[C@@H]1CCCCO[C@H](CN(C)C(=O)Nc2cccc3ccccc23)[C@H](C)CN([C@@H](C)CO)C(=O)c2cc(NC(=O)Nc3ccc(C(F)(F)F)cc3)ccc2O1	1.5	/	/	/	/	/	/	/
COc1cc(NCCCCC(C)N)c2nccc(C)c2c1 (stereo not given)	36.7	-1.8	0.6	6.8	21.9	/	/	/
SMILES	PAX8 reporter	EBV LMP1 NFkB	Shn3 inh set2	Peg3 prom inh	HIF-2a block	MITF TRPM1 inh	HIF-2a inh conf	HIF-1a counter	others
O=C(CSc1nc2cc(Cl)ccc2s1)N1CCN(C(=O)c2ccco2)CC1	/	4.9	-8.5	7.2	21.9	3.9	/	/
CCn1c(C)cc(C(=O)CN2C(=O)c3ccccc3S2(=O)=O)c1C	34.6	73.1*	66.7	80.0*	72.7*	68.3*	87.8*	77.0*
CCOC(=O)C1CCN(C(=O)CCc2c(C)nc3cc(-c4ccccc4)nn3c2C)CC1	-23.9	6.2	31.7	-50.3	68.6*	30.1	84.5*	44.9
O=C(c1ccc(Br)c([N+](=O)[O-])c1)N1CCN(Cc2ccccc2)CC1	2.1	-2.0	-116.2	16.8	7.8	14.5	/	/
C[C@@H]1CN([C@H](C)CO)C(=O)Cc2cc(NC(=O)Cc3ccccc3)ccc2O[C@@H]1CN(C)CC1CC1	10.9	/	/	/	/	/	/	/
CCCCCOc1ccc(/C=C/c2c([N+](=O)[O-])c(=O)n(C)c(=O)n2C)cc1	-0.8	-7.4	4.2	31.0	42.0*	1.0	11.6	0.8
OC(COc1ccc(CNCCc2ccc(C(F)(F)F)cc2)cc1)CN1CCCCC1 (stereo not given)	35.2	-12.6	34.1	104.0*	22.8	94.0*	/	/	Mdm2 MdmX conf=103.7*
CC(=O)OCC(=O)C1(O)CCC2C3CC(F)C4=CC(=O)CCC4(C)C3C(=O)CC21C (stereo not given)	-11.2	0.7	-3.6	4.7	15.1	-12.3	/	/
O=C(c1cccs1)N1CCN=C1SCc1ccc(F)cc1	-7.7	-0.1	-4.8	-1.6	52.0*	-13.8	-31.7	17.5
C/C=C/c1ccc([C@@H]2[C@@H](CNC(=O)C3CC3)N(C(=O)NCCC)[C@H]2CO)cc1	-25.0	/	/	/	/	/	/	/
CCOc1ccccc1/C=N/NC(=O)c1c(C)nc2ccc(Br)cn12	8.4	-5.5	18.8	-1.4	13.4	-7.6	/	/
CNC(=O)C[C@H]1CC[C@@H]2[C@H](COc3ccc(NS(=O)(=O)c4cccc(F)c4)cc3C(=O)N2C)O1	-8.4	/	/	/	/	/	/	/

Assay outcomes deposited in PubChem by several laboratories.
